Laboratory results from PubChem BioAssay (NCI).
Where “and” joins values, the source holds several entries; their conditions need not be identical. Equal entries are not always repeated. Compounds without any hit were thinned out: in the full panel of roughly 83,000, 20% have a hit.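 48-hour exposure, single concentration, 96-well plates; percent growth endpoint where 0 means no net growth. Active: below 10.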 Values without a mark were called inactive. Calls of active or inactive are those of the source. Starred links: 1 amine or outer side, 2 acyl side, 3 side chain; linkers in the order of their positions; H or OH if unused. Positions of bridges follow the written chain, without caps; N, C: chain ends. Non-standard residues stand in square brackets, D forms with d. Residues, ends and D or L forms follow the SMILES beside them. Chains are numbered I, II in the order given. Actinocin(9to1) = Cc1c2oc3c(C)ccc(C(=O)[*:1])c3nc-2c(C(=O)[*:2])c(N)c1=O; aThr = C[C@H](O)[C@H](N)C(=O)O; NMeV = CN[C@H](C(=O)O)C(C)C; Sar = CNCC(=O)O

The compounds below were run on A498 renal (assay: NCI-60 one-dose screen, 48 h (100 = growth as untreated, 0 = no growth, -100 = all killed)). Conditions: 10 µM.

Row | SMILES | growth
1 | N#C/C(=C1C=C/C(=N\O)C(Cl)=C\1)c1ccccc1 | 86.5%
2 | CN(C)CCC(=O)c1c[nH]c2ccccc12 | 126%
3 | O=c1[nH]cc(F)c(=O)[nH]1 | 40.1%
4 | CSc1ccc2c(c1)C(N1CCN(C)CC1)Cc1ccccc1S2 (stereo not given) | 16.4%
5 | COc1cc(C(C)(C)C)cc(OC)c1C(O)(c1c(OC)cc(C(C)(C)C)cc1OC)c1c(OC)cc(C(C)(C)C)cc1OC | -79.4% (active)
6 | S=c1[nH]nc(Cc2ccccc2)c(=S)[nH]1 | 68.9%
7 | O=C(/C(=C/c1ccccc1)CBr)c1ccccc1 | 128%
8 | Nc1ccc2cc(Br)c3ccccc3c2c1 | 77.5%
9 | Cc1cc(NCCCN(C)C)c2ccc3c(ccc4c(NCCCN(C)C)cc(C)nc43)c2n1 | -87.6% (active)
10 | Cc1cnc(/C=N\NC(N)=S)c2cccc(N)c12 | 12.4%
11 | CCCCCCCCCCCCCCCCCN | 104%
12 | BrC/C=C/C[P+](c1ccccc1)(c1ccccc1)c1ccccc1 | 72.9%

Each compound was assayed on CCRF-CEM leukemia in the same assay as above. Conditions: 10 µM.

Row | SMILES | growth
13 | CN(C)CCC(=O)c1c[nH]c2ccccc12 | 96.2%
14 | O=c1[nH]cc(F)c(=O)[nH]1 | 56.3% and 65.9%
15 | CSc1ccc2c(c1)C(N1CCN(C)CC1)Cc1ccccc1S2 (stereo not given) | 31.7%
16 | COc1cc(C(C)(C)C)cc(OC)c1C(O)(c1c(OC)cc(C(C)(C)C)cc1OC)c1c(OC)cc(C(C)(C)C)cc1OC | -68% (active)
17 | S=c1[nH]nc(Cc2ccccc2)c(=S)[nH]1 | 104%
18 | O=C(/C(=C/c1ccccc1)CBr)c1ccccc1 | -4.28% (active)
19 | Nc1ccc2cc(Br)c3ccccc3c2c1 | 37.8%
20 | CN1CCN(c2ccc3nc(-c4ccc5nc(-c6ccc(O)cc6)[nH]c5c4)[nH]c3c2)CC1 | 74%
21 | Cc1cc(NCCCN(C)C)c2ccc3c(ccc4c(NCCCN(C)C)cc(C)nc43)c2n1 | -28.7% (active)
22 | Cc1c2oc3c(C)ccc(C(=O)N[C@@H]4C(=O)N[C@H](C(C)C)C(=O)N5CCC[C@H]5C(=O)N(C)CC(=O)N(C)[C@@H](C(C)C)C(=O)O[C@H]4C)c3nc-2c(C(=O)N[C@@H]2C(=O)N[C@H](C(C)C)C(=O)N3CCC[C@H]3C(=O)N(C)CC(=O)N(C)[C@@H](C(C)C)C(=O)O[C@H]2C)c(N)c1=O (I: [aThr][dV]P[Sar][NMeV] / II: [aThr][dV]P[Sar][NMeV]; ester I:1-I:C, II:1-II:C; linker I:N-II:N via Actinocin(9to1)) | 0.799% (active)
23 | Cc1cnc(/C=N\NC(N)=S)c2cccc(N)c12 | -28.1% (active)
24 | CCCCCCCCCCCCCCCCCN | 102%
25 | BrC/C=C/C[P+](c1ccccc1)(c1ccccc1)c1ccccc1 | 37.9%

Each compound was assayed on MOLT-4 leukemia in the same assay as above. Conditions: 10 µM.

Row | SMILES | growth
26 | N#C/C(=C1C=C/C(=N\O)C(Cl)=C\1)c1ccccc1 | 33.6%
27 | CN(C)CCC(=O)c1c[nH]c2ccccc12 | 93.6%
28 | O=c1[nH]cc(F)c(=O)[nH]1 | 57.5% and 74.9%
29 | CSc1ccc2c(c1)C(N1CCN(C)CC1)Cc1ccccc1S2 (stereo not given) | -23.3% (active)
30 | COc1cc(C(C)(C)C)cc(OC)c1C(O)(c1c(OC)cc(C(C)(C)C)cc1OC)c1c(OC)cc(C(C)(C)C)cc1OC | -81% (active)
31 | S=c1[nH]nc(Cc2ccccc2)c(=S)[nH]1 | 106%
32 | O=C(/C(=C/c1ccccc1)CBr)c1ccccc1 | -3.18% (active)
33 | Nc1ccc2cc(Br)c3ccccc3c2c1 | 28.2%
34 | CN1CCN(c2ccc3nc(-c4ccc5nc(-c6ccc(O)cc6)[nH]c5c4)[nH]c3c2)CC1 | 76.4%
35 | Cc1cc(NCCCN(C)C)c2ccc3c(ccc4c(NCCCN(C)C)cc(C)nc43)c2n1 | -24.3% (active)
36 | Cc1c2oc3c(C)ccc(C(=O)N[C@@H]4C(=O)N[C@H](C(C)C)C(=O)N5CCC[C@H]5C(=O)N(C)CC(=O)N(C)[C@@H](C(C)C)C(=O)O[C@H]4C)c3nc-2c(C(=O)N[C@@H]2C(=O)N[C@H](C(C)C)C(=O)N3CCC[C@H]3C(=O)N(C)CC(=O)N(C)[C@@H](C(C)C)C(=O)O[C@H]2C)c(N)c1=O (I: [aThr][dV]P[Sar][NMeV] / II: [aThr][dV]P[Sar][NMeV]; ester I:1-I:C, II:1-II:C; linker I:N-II:N via Actinocin(9to1)) | -7.29% (active)
37 | Cc1cnc(/C=N\NC(N)=S)c2cccc(N)c12 | -13.8% (active)
38 | CCCCCCCCCCCCCCCCCN | 104%
39 | BrC/C=C/C[P+](c1ccccc1)(c1ccccc1)c1ccccc1 | 79.7%

The compounds below were run on SR leukemia in the same assay as above. Conditions: 10 µM.

Row | SMILES | growth
40 | CN(C)CCC(=O)c1c[nH]c2ccccc12 | 91.5%
41 | O=c1[nH]cc(F)c(=O)[nH]1 | 27.6% and 37.4%
42 | CSc1ccc2c(c1)C(N1CCN(C)CC1)Cc1ccccc1S2 (stereo not given) | -32.8% (active)
43 | COc1cc(C(C)(C)C)cc(OC)c1C(O)(c1c(OC)cc(C(C)(C)C)cc1OC)c1c(OC)cc(C(C)(C)C)cc1OC | -77.5% (active)
44 | S=c1[nH]nc(Cc2ccccc2)c(=S)[nH]1 | 94.7%
45 | O=C(/C(=C/c1ccccc1)CBr)c1ccccc1 | -0.723% (active)
46 | Nc1ccc2cc(Br)c3ccccc3c2c1 | 57.5%
47 | CN1CCN(c2ccc3nc(-c4ccc5nc(-c6ccc(O)cc6)[nH]c5c4)[nH]c3c2)CC1 | 67%
48 | Cc1c2oc3c(C)ccc(C(=O)N[C@@H]4C(=O)N[C@H](C(C)C)C(=O)N5CCC[C@H]5C(=O)N(C)CC(=O)N(C)[C@@H](C(C)C)C(=O)O[C@H]4C)c3nc-2c(C(=O)N[C@@H]2C(=O)N[C@H](C(C)C)C(=O)N3CCC[C@H]3C(=O)N(C)CC(=O)N(C)[C@@H](C(C)C)C(=O)O[C@H]2C)c(N)c1=O (I: [aThr][dV]P[Sar][NMeV] / II: [aThr][dV]P[Sar][NMeV]; ester I:1-I:C, II:1-II:C; linker I:N-II:N via Actinocin(9to1)) | 3.04% (active)
49 | Cc1cnc(/C=N\NC(N)=S)c2cccc(N)c12 | -16.3% (active)
50 | CCCCCCCCCCCCCCCCCN | 57.8%
